Results: PubChem BioAssay (NCI)
The panel holds about 83,000 compounds, 20% with a hit somewhere; the sample as a whole holds those more often.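 Note: values are percent growth. 100 is the growth of untreated cells, values between 100 and 0 indicate rising inhibition; between -100 and 0 indicates cell death.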 Activity calls are given as the source filed them. How the source made its calls: active means growth percent below 10; inactive means the rest.

What follows are compounds tested on COLO 205 colon (assay: NCI-60 one-dose screen, 48 h (100 = growth as untreated, 0 = no growth, -100 = all killed)). Conditions: 10 µM unless noted.
In the case of `O=c1[nH]c2cc(Cl)c(Cl)cc2o1`, the growth is reported as 123% (inactive).
With `CC(COC(=O)c1ccccc1)N1CC2CCC(C1)O2` (stereo unspecified) the growth was 104% (inactive).
`CC[C@H](Nc1nc(C)nc(N)c1C#N)c1nc2cccc(NCc3ccc(C(=O)NO)cc3)c2c(=O)n1-c1ccccc1` was tested, and the growth was 0.926% (active).
In the case of `Cc1cc(NC(=O)C2c3ccccc3C(=O)N(CC(C)C)C2c2cccs2)no1` (stereo unspecified), the growth is reported as -83.9% (active).
For `Clc1ccc2c(c1)-n1cccc1C(c1ccc3ccccc3c1)=NC2`, the growth was 102% (inactive).
For `CCC1CCc2nc3sc(C(=O)Nc4cccc(F)c4)c(N)c3cc2C1` (stereo unspecified), the growth was 67.8% (inactive).
With `CCn1c(CN2CCN(Cc3ccccc3)CC2)nc2cc(NC(=O)c3cccs3)ccc21` the growth was -91.3% (active).
`CCN(CC)CCCNc1cccc2c(C)cc(OC)nc12` was tested, and the growth was 87.4% (inactive).
In the case of `COc1ccc(-c2cn(-c3cccc(C(=O)/C=C/c4ccc(O)c(OC)c4)c3)c(=O)[nH]2)cc1`, the growth is reported as 105% (inactive).
`COc1ccc(/C=c2\c(=O)n(-c3ccccc3)c3nn4c(n23)=NNC42CCCCC2)cc1` was tested, and the growth was 105% (inactive).
With `CCNC(=S)N(Cc1ccccc1)Cc1ccccc1` the growth was 132% (inactive).
With `CCCCCCCCCCCCCCCc1cc(O)ccc1[N+](=O)[O-]` the growth was 96% (inactive).
In the case of `COC1=CC(c2ccc[nH]2)=N/C1=C\c1[nH]c(C)c(C(=O)CCCCCCCCC(=O)O[C@H]2CC[C@H]3C4CCc5cc(O)ccc5C4CC[C@]23C)c1C` (stereo partly specified), the growth is reported as 18.5% (inactive).
For `CCc1oc2ccccc2c1C(=O)c1cc(I)c(O)c(I)c1`, the growth was 104% (inactive).
`Cc1ccc(N=CNN=C(N)N)cc1` was tested, and the growth was 113% (inactive).
`CCCCN(CCCC)CCCN=c1nc2c(c(N)n1-c1ccccc1)c(=S)n(-c1ccccc1)c(=S)n2-c1ccccc1` was tested, and the growth was -74.1% (active).
For `[Ag].[Ag].[NH-]S(=O)(=O)c1ccc(N=Nc2cc(N=Nc3ccc(S([NH-])(=O)=O)cc3)c3c(NC(=O)C(Cl)Cl)cccc3c2OC(=O)C(Cl)Cl)cc1.[c-]1nccs1.[c-]1nccs1`, the growth was 6.93% (active).
In the case of `COc1cc(NCCCCC(C)N)c2nccc(C)c2c1` (stereo unspecified), the growth is reported as 37% (inactive).
With `COC(=O)C(C)NC1=C(Cl)C(=O)C(NC(C)C(=O)OC)=C(Cl)C1=O` (stereo unspecified) the growth was 99.5% (inactive).
`COc1cc2nccc(Oc3ccc(NC(=O)C4(C(=O)Nc5ccc(F)cc5)CC4)cc3)c2cc1OC(=O)c1ccc(N)cc1` was tested, and the growth was -36.5% (active).
`O=C(NO)c1ccc(NCc2csc3ccccc23)cc1` was tested, and the growth was 50.1% (inactive).
In the case of `COc1ccc2[nH]c(O)c(/C=c3/ccc4c(c3)N=C(c3ccc(F)cc3)N=4)c2c1`, the growth is reported as 72.9% (inactive).
In the case of `CCN(CC)CCCC(C)N/C(c1cccc(OC)c1)=c1\c(=O)[nH]n(-c2c3ccccc3nc3ccccc23)c(=O)\c1=C(/NC(C)CCCN(CC)CC)c1cccc(OC)c1` (stereo unspecified), the growth is reported as -90.1% (active).

These compounds were tested on DU-145 prostate in the same assay as above. Conditions: 10 µM unless noted.
With `COc1ccc(/C(=C\c2cc(OC)c(OC)c(OC)c2)C(=O)N2CCNCC2)cc1` the growth was 112% (inactive).
In the case of `O=c1c2sc3ncc(Cl)cc3c2nnn1-c1cccc(Cl)c1`, the growth is reported as 65.3% (inactive).
For `F`, the growth was 49.5% [6.87 mM] (inactive).
For `CC1=C(C(=O)Nc2ccc(F)cc2)C(c2ccc(C)cc2)C2=C(CC(C)(C)CC2=O)N1` (stereo unspecified), the growth was 106% (inactive).
With `CC[C@H](Nc1nc(N)nc(C2CC2)c1C#N)c1nc2cccc(NCc3ccc(C(=O)NO)cc3)c2c(=O)n1-c1ccccc1` the growth was -29.3% (active).
In the case of `CC(C)N1CCN(c2ccncc2S(=O)(=O)N2CCN(C)CC2)CC1`, the growth is reported as 110% (inactive).
`c1ccc(C(CC2=NCCCN2)c2ccccc2)cc1` was tested, and the growth was 102% (inactive).
`Clc1ccc2c(c1)-c1ccccc1C1=NCCN12` was tested, and the growth was 30.8% (inactive).
In the case of `O=C(C=P(c1ccccc1)(c1ccccc1)c1ccccc1)CCl`, the growth is reported as -36.5% (active).
`COc1cc(/C=C/C(=O)c2ccc(NC(=O)CSc3nnc(-c4ccc(Cl)cc4)n3-c3ccccc3)cc2)cc(OC)c1OC` was tested, and the growth was 80% (inactive).
For `OC(c1cc2cc(Cl)ccc2c2cc(C(F)(F)F)ccc12)C1CCCCN1` (stereo unspecified), the growth was -95.8% (active).
For `Clc1cc(Br)ccc1-c1ccc(CNCC2CCNCC2)o1`, the growth was 62.4% (inactive).
In the case of `CN1CCN(Cc2ccc(NC(=O)c3cncc(C#Cc4ncc5cnccn45)c3)cc2C(F)(F)F)CC1`, the growth is reported as 46.8% (inactive).
`CC1=C(C(=O)Nc2ccc(F)cc2)C(c2ccc(Cl)cc2)C2=C(CC(C)(C)CC2=O)N1` (stereo unspecified) was tested, and the growth was 105% (inactive).
In the case of `CCOC(=O)c1ccc(N(CCC(=O)O)C(C)=O)cc1`, the growth is reported as 122% (inactive).
With `O=c1[nH]c2cc(Cl)c(Cl)cc2o1` the growth was 113% (inactive).
`CC(COC(=O)c1ccccc1)N1CC2CCC(C1)O2` (stereo unspecified) was tested, and the growth was 107% (inactive).
With `CC[C@H](Nc1nc(C)nc(N)c1C#N)c1nc2cccc(NCc3ccc(C(=O)NO)cc3)c2c(=O)n1-c1ccccc1` the growth was 11.2% (inactive).
For `Cc1cc(NC(=O)C2c3ccccc3C(=O)N(CC(C)C)C2c2cccs2)no1` (stereo unspecified), the growth was -9.63% (active).
With `Clc1ccc2c(c1)-n1cccc1C(c1ccc3ccccc3c1)=NC2` the growth was 115% (inactive).
With `CCC1CCc2nc3sc(C(=O)Nc4cccc(F)c4)c(N)c3cc2C1` (stereo unspecified) the growth was 60% (inactive).
In the case of `CCn1c(CN2CCN(Cc3ccccc3)CC2)nc2cc(NC(=O)c3cccs3)ccc21`, the growth is reported as -57.7% (active).
In the case of `CCN(CC)CCCNc1cccc2c(C)cc(OC)nc12`, the growth is reported as 114% (inactive).
In the case of `COc1ccc(-c2cn(-c3cccc(C(=O)/C=C/c4ccc(O)c(OC)c4)c3)c(=O)[nH]2)cc1`, the growth is reported as 6.8% (active).
With `COc1ccc(/C=c2\c(=O)n(-c3ccccc3)c3nn4c(n23)=NNC42CCCCC2)cc1` the growth was 106% (inactive).
For `CCNC(=S)N(Cc1ccccc1)Cc1ccccc1`, the growth was 124% (inactive).
`CCCCCCCCCCCCCCCc1cc(O)ccc1[N+](=O)[O-]` was tested, and the growth was 104% (inactive).
With `COC1=CC(c2ccc[nH]2)=N/C1=C\c1[nH]c(C)c(C(=O)CCCCCCCCC(=O)O[C@H]2CC[C@H]3C4CCc5cc(O)ccc5C4CC[C@]23C)c1C` (stereo partly specified) the growth was 32.2% (inactive).
In the case of `CCc1oc2ccccc2c1C(=O)c1cc(I)c(O)c(I)c1`, the growth is reported as 77.8% (inactive).
With `Cc1ccc(N=CNN=C(N)N)cc1` the growth was 113% (inactive).
In the case of `CCCCN(CCCC)CCCN=c1nc2c(c(N)n1-c1ccccc1)c(=S)n(-c1ccccc1)c(=S)n2-c1ccccc1`, the growth is reported as -100% (active).
For `[Ag].[Ag].[NH-]S(=O)(=O)c1ccc(N=Nc2cc(N=Nc3ccc(S([NH-])(=O)=O)cc3)c3c(NC(=O)C(Cl)Cl)cccc3c2OC(=O)C(Cl)Cl)cc1.[c-]1nccs1.[c-]1nccs1`, the growth was 70.1% (inactive).
`COc1cc(NCCCCC(C)N)c2nccc(C)c2c1` (stereo unspecified) was tested, and the growth was 111% (inactive).
In the case of `COC(=O)C(C)NC1=C(Cl)C(=O)C(NC(C)C(=O)OC)=C(Cl)C1=O` (stereo unspecified), the growth is reported as 101% (inactive).
In the case of `COc1cc2nccc(Oc3ccc(NC(=O)C4(C(=O)Nc5ccc(F)cc5)CC4)cc3)c2cc1OC(=O)c1ccc(N)cc1`, the growth is reported as 45.3% (inactive).
In the case of `O=C(NO)c1ccc(NCc2csc3ccccc23)cc1`, the growth is reported as 54.3% (inactive).
In the case of `COc1ccc2[nH]c(O)c(/C=c3/ccc4c(c3)N=C(c3ccc(F)cc3)N=4)c2c1`, the growth is reported as 67.6% (inactive).
In the case of `CCN(CC)CCCC(C)N/C(c1cccc(OC)c1)=c1\c(=O)[nH]n(-c2c3ccccc3nc3ccccc23)c(=O)\c1=C(/NC(C)CCCN(CC)CC)c1cccc(OC)c1` (stereo unspecified), the growth is reported as -13.5% (active).
